GPR151 activ = human GPR151 activation | Q8TDV0 | PathHunter beta-arrestin GPR151 cells, luminescence | activation, % at 11.2 µM | 650,000 compounds, 1% hits | AID 1508602; in the data active = activation above about 4.9%
FBW7 activator = activators of human E3 ligase FBW7; Q969H0; 650,000 compounds, 0.13% hits; AID 1259310; AlphaScreen FBW7–phospho-cyclin E peptide binding, activator screen; normalized activity (activation), % at 26.1 µM; in the data active = normalized activity above about 1.9%;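 also: purified mutant Fbw7 with reduced substrate affinity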
TEAD-YAP inh = TEAD-YAP interaction inhibition | 640,000 compounds, 1.4% hits | inhibition, % at 9.12 µM | AID 1259422 | HEK-TIYL cells, TEAD-Gal4/YAP UAS-luciferase luminescence; in the data active = inhibition above about 32%
MITF inh = human MITF inhibition, primary screen; AlphaScreen MITF homodimerization, bead proximity signal; inhibition, % at 2.6 µM; 650,000 compounds, 0.91% hits; in the data active = inhibition above about 50%
Target sequence (O75030 whole entry, looked up): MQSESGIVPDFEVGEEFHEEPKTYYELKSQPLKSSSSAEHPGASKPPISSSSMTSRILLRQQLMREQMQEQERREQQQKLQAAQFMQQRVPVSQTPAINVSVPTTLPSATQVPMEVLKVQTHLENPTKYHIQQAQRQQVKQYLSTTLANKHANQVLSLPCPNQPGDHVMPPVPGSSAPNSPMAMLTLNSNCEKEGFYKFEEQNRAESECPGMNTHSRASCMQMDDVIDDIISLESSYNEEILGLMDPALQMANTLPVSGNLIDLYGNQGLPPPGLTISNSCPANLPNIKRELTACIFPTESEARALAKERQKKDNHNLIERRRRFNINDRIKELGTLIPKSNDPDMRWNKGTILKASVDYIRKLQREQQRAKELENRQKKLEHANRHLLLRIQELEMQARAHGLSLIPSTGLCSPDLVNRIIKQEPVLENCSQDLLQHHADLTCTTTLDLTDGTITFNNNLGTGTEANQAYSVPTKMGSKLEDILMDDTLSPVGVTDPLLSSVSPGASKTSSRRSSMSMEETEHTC
GPR151 confirm = confirmation of human GPR151 activators; shares compounds with GPR151 activ; GPR151 PathHunter beta-arrestin cells, luminescence, 90 min; % of EA-reagent control over plate median; activation, % at 11.2 µM; 6,700 tested, under 10 active;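 active = mean percent activation across replicates above the confirmation screen cutoff of 4.91%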
GPR119 counter = activates human GPR119 in a GPR151 counter-screen; 6,700 compounds, 0.3% hits; GPR119 PathHunter beta-arrestin cells, luminescence, 90 min; 0 = compound-well median, 100 = enzyme-acceptor control; shares compounds with GPR151 activ; activation, % at 11.2 µM;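 active = mean percent activation in the counterscreen above 29.09%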;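 also: counterscreen on off-target GPR119 to flag nonselective hits from the GPR151 activator screen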
Numbers stand for hits; n = inactive; x = no result shown. This is a sample that favours compounds with a hit; in the whole collection about 3.5% have one here.

SMILES | GPR151 activ | FBW7 activator | TEAD-YAP inh | MITF inh | GPR151 confirm | GPR119 counter
CC(=O)Nc1cccc(NC(=O)c2ccc([N+](=O)[O-])cc2Cl)c1 | n | n | n | n | x | x
O=C(NCc1ccccc1Cl)c1nnc(-c2ccccc2)o1 | 5.0 | n | n | n | n | n
Cc1nc2c(C(=O)NC3CCCCC3)cnn2c(C)c1Cc1ccc(F)cc1 | 5.0 | n | n | n | n | n
O=[N+]([O-])c1ccc(Cl)c(CN2CCSCC2)c1 | n | n | n | n | x | x
O=[N+]([O-])c1ccccc1/C=N/NS(=O)(=O)c1ccc(Cl)cc1 | 14 | n | n | n | n | n
O=C(c1ccccc1)c1ccccc1-n1cccc1 | n | n | n | n | x | x
CC(C)(C)NC(=O)C(c1ccccn1)N(Cc1ccccc1)C(=O)c1csnn1 (stereo not drawn) | 4.9 | n | n | n | n | n
CCC(C)NC(=O)C1=CC(c2cccc(OC)c2)=NS(=O)(=O)N1C (stereo not drawn) | 5.2 | n | n | n | n | n
CCOc1ccc2[nH]c(=O)c(CN(Cc3ccc(OC)cc3)C(=O)N(C)C)cc2c1 | 8.3 | n | n | n | n | n
c1ccc(CN2CCC(Nc3nc(N4CCC(N5CCOCC5)CC4)nc4c3ncn4-c3ccsc3)CC2)cc1 | n | n | n | n | x | x
CCOC(=O)CSc1nnc(CSc2ncccn2)n1-c1ccccc1 | 11 | n | n | n | n | n
COC(=O)c1ccc(NC(=O)CSc2nnc(NC(C)=O)s2)cc1 | 6.4 | n | n | n | n | n
OCCOc1ccc(CN2CCN(Cc3ccc(F)c(F)c3)C(CCO)C2)cc1 (stereo not drawn) | 6.8 | n | n | n | n | n
CCOCCn1c(CO)nc2ccccc21 | n | n | n | n | x | x
CC1(C)C(=O)C2(C(=O)Nc3ccccc3Br)CCC1C2 (stereo not drawn) | 17 | n | n | n | n | n
O=C(NCCn1cc(SCc2ccc(Br)cc2)c2ccccc21)c1ccc(F)cc1 | 5.0 | n | n | n | n | n
CCOc1ccccc1CN1CCN(C2CCCC2)CC1CCO (stereo not drawn) | n | n | n | n | x | x
COC(=O)c1cccc(-c2cc(Cl)c3c(c2)CC(CNC(=O)c2c(C)noc2C)O3)c1 (stereo not drawn) | n | n | n | n | x | x
COc1cccc(NC(=O)CN(C)S(=O)(=O)c2cc3c(cc2Cl)NC(=O)CO3)c1 | n | n | n | n | x | x
COc1ccc(C2=CC(c3ccc(C)cc3)n3ncnc3N2)cc1OC (stereo not drawn) | n | n | n | n | x | x
S=C1Nc2ccccc2C2CC=NN12 (stereo not drawn) | 5.7 | n | n | n | n | n
CC(=O)Nc1ccc2oc(-c3ccncc3)nc2c1 | 5.1 | n | n | n | n | n
COc1ccc(NC(=O)C2CCC(Cn3c(=S)[nH]c4ccccc4c3=O)CC2)cc1 (stereo not drawn) | 7.0 | n | n | n | n | n
COc1ccc2c(c1)C1NC(=S)N(c3ccc(C)cc3)C(C)(O2)C1C(=O)N(C)C (stereo not drawn) | n | n | n | n | x | x
CCCCOc1ccc(/C=N/NC(=O)c2ccc(O)cc2O)cc1 | n | n | n | n | x | x
SMILES | GPR151 activ | FBW7 activator | TEAD-YAP inh | MITF inh | GPR151 confirm | GPR119 counter
O=C(CN1CCC(N2CCCCC2)CC1)N(c1ccccc1)c1ccc(O)cc1 | n | n | n | n | x | x
CC(C)n1cnc2c(NC3CCN(Cc4ccccc4)CC3)nc(Nc3ccc4ncccc4c3)nc21 | n | n | n | n | x | x
COCCCNC(=O)c1ccc(C)c(Cl)c1 | n | n | n | n | x | x
O=C(O)/C(=C/c1ccco1)NC(=O)c1ccccc1 | n | n | n | n | x | x
N#CCCN(NC(=O)c1cccc2ccccc12)C1=NS(=O)(=O)c2ccccc21 | n | n | n | n | x | x
C[C@H](CN)Oc1ncccc1C(=O)Nc1ccc2[nH]ncc2c1 | 5.7 | n | n | n | n | n
CCc1cccc(C)c1NC(=O)CSc1ncn[nH]1 | 7.4 | n | n | n | n | n
Cc1ccc(-n2c3c(cc(C(=O)Nc4ccc(F)cc4)c2=O)C(=O)CCC3)cc1 | 5.5 | n | n | n | n | n

Bioassay records as filed in PubChem BioAssay.
